Results filed as inconclusive are left out. Calls of active or inactive are those of the source. How the source made its calls: active means hit-call score of the fitted dose curve at least 0.9, where 1 is the maximum; inconclusive means response in the unintended direction; inactive means score below 0.9.
biological target: human Vitamin D Receptor (VDR), VDR (gene 7421) (UniProt P11473); assay: ATG_VDR_TRANS: Attagene TRANS-FACTORIAL HepG2 Assay for human Vitamin D Receptor (VDR) (AID 2283022)
Sequence (P11473 whole entry, looked up, the tested form may be a part): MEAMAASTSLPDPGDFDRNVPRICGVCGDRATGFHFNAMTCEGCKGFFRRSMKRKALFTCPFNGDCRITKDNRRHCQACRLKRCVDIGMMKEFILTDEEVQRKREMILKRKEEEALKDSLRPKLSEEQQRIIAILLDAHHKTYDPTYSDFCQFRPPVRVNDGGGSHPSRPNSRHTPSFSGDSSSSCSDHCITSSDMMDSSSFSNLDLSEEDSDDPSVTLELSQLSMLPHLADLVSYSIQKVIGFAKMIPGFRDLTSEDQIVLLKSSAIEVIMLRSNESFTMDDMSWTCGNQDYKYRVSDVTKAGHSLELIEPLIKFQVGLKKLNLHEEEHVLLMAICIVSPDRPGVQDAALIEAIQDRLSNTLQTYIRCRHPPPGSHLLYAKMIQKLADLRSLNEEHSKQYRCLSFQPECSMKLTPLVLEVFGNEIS
Summary of the method: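 Transactivation by an exogenous VDR-Gal4 chimera in transiently transfected HepG2 cells was measured as reporter transcript level 24 hours after chemical treatment. RT-PCR products were analysed by capillary electrophoresis and fitted in the positive direction relative to DMSO.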

outcome, inactive:
CC(C)CCCCCCCOC(=O)c1ccc(C(=O)OCCCCCCCC(C)C)c(C(=O)OCCCCCCCC(C)C)c1, CC(O)C(C)O (stereo not drawn), CCC(=O)OCCC(C)CCC=C(C)C (stereo not drawn), ClCCCl, O=C1c2ccccc2C(=O)N1SC1CCCCC1, CCC(=O)/C=C/C1C(C)=CCCC1(C)C (stereo not drawn), O=c1oc(=O)c2cc3c(=O)oc(=O)c3cc12, CCOC(=O)c1ccccc1OC, CCCCO, C/C=C(\C)C(=O)OCc1ccccc1, O=C(O)c1cccc(C(F)(F)F)c1, CCCCCC(CO)CCC (stereo not drawn), C[C@]12CC[C@H]3[C@@H](CCC4=CC(=O)CC[C@@]43C)[C@@H]1CC[C@@H]2C(=O)CO, CC(=O)C(C)=O, COc1ccc(OC)c(OC)c1, NCCCCCCN, CC1=CCC2C(C1)C2(C)C (stereo not drawn), NCCCN1CCOCC1, CCCCc1ccc(N)cc1, C=CCOc1nc(OCC=C)nc(OCC=C)n1, CCCC(=O)OCCC(C)CCC=C(C)C (stereo not drawn), CCCC(=O)C(C)=O, N#Cc1nc(Cl)c(Cl)c(Cl)c1Cl, OCCOc1cccc(OCCO)c1, O=c1[nH]nnc2ccccc12, COCCOCCOCCOCCOCCO, Cc1c(N(C)C)c(=O)n(-c2ccccc2)n1C, CC(C)=CCC[C@H](C)CC=O, CCC(C)(O)CCC=C(C)C (stereo not drawn), C[Si](O[Si](C)(C)C)O[Si](C)(C)C, C=CC(=O)NCOCC(C)C, CC1(C)OC[C@@H]2O[C@@]3(C(=O)O)OC(C)(C)O[C@H]3[C@@H]2O1, CC(=O)OCC=Cc1ccccc1, N#Cc1ccccc1, CC(CCO)CCCC(C)(C)O (stereo not drawn), CC1(C)CCC(C)(C)c2cc(C(=O)Nc3ccc(C(=O)O)cc3)ccc21, CC(=O)OCCOC(C)=O, CC(=O)OCc1ccc2c(c1)OCO2
